Laboratory results reported in ChEMBL document CHEMBL3433997, “St. Jude Leishmania screening dataset” (2016).

Columns and labels:
Type in all cases: functional
[1] = target: Solute carrier family 2, facilitated glucose transporter member 1 (Homo sapiens) (UniProt P11166); assay: ST_JUDE_LEISH: Cytotoxicity at 2uM final concentration against transgenic Leishmania Mexicana promastigotes LmGLUT1 that are glucose transport deficient and complemented with the human glucose transporter GLUT1. Activity is measured by DNA content using SYBR green in vitro
[2] = target: Hexose transporter 1 (Plasmodium falciparum) (UniProt O97467); assay: ST_JUDE_LEISH: Cytotoxicity at 2uM final concentration against transgenic Leishmania Mexicana promastigotes LmPfHT that are glucose transport deficient and complemented with the Plasmodium falciparum hexose transporter. Activity is measured by DNA content using SYBR green in vitro
[3] = target: Glucose transporter (Leishmania mexicana) (UniProt O61059); assay: ST_JUDE_LEISH: Cytotoxicity at 2uM final concentration against transgenic Leishmania Mexicana promastigotes LmGT2 that are glucose transport deficient and complemented with the L. Mexicana glucose transporter 2. Activity is measured by DNA content using SYBR green in vitro

Chain of Solute carrier family 2, facilitated glucose transporter member 1 (Homo sapiens) (P11166 whole entry): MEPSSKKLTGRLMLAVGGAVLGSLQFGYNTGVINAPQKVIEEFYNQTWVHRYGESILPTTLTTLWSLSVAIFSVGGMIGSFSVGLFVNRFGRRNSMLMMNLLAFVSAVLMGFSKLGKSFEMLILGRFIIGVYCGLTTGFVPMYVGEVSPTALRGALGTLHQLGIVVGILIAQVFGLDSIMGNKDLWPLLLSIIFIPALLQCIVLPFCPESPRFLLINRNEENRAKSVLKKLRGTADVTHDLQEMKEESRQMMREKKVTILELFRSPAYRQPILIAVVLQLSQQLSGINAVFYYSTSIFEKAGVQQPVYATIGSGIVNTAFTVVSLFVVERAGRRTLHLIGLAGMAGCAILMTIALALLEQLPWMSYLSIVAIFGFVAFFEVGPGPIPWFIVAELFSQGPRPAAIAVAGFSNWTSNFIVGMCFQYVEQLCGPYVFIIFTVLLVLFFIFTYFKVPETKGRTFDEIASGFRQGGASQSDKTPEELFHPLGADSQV

Row | SMILES | inhibition [1] | inhibition [2] | inhibition [3]
1 | FC(F)(F)c1ccc2[nH]c(-c3ccc(-c4ccc(CN5CCN(c6ccncc6)CC5)cc4)s3)nc2c1 | 1.51% | -1.36% | -2.12%
2 | Cn1nc(-c2ccc(NC(=O)Nc3cc(C(F)(F)F)ccc3F)c(F)c2)c2cnc(NCCCn3ccnc3)nc21 | -0.19% | -1.5% | 0.5%
3 | CC(C)c1sc(N2CCN(C)CC2)nc1C(=O)NCCc1ccc(Br)cc1 | 3.06% | 1.28% | 2.14%
4 | CCCN(Cc1nnc(-c2cccs2)o1)C(=O)CSc1nnnn1-c1cc(C)cc(C)c1 | 4.84% | 5.88% | 2.71%
5 | N#Cc1ccc(N(CCOc2ccc3c(c2)CCC(=O)N3)Cc2ccccc2C(F)(F)F)cc1C(F)(F)F | 7.14% | 4.94% | 5.81%
6 | C=CCn1c(Sc2ccc(C#N)c([N+](=O)[O-])c2)nnc1-c1cccc(Cl)c1 | -1.46% | -0.51% | -1.95%
7 | NC(=O)COc1c(C2CCN(CCCCNC(=O)c3ccc(-c4ccc(Cl)cc4)c(O)c3)CC2)ccc2c1CCCC2 | -0.69% | 2.57% | 2.53%
8 | Cc1nc2ccc(NC(=O)c3cc(S(=O)(=O)N(C)C)ccc3Cl)cc2s1 | 10.4% | 10.6% | 10.1%
9 | O=C(NCC1CCN(CCN2CCc3ccc4c(c3C2)OCO4)CC1)c1ccc(-c2ccc(C(F)(F)F)cc2)cc1 | 2.17% | 4.3% | 1.81%
10 | Cc1cnc2ccc(NS(=O)(=O)c3sc4ccc(Cl)cc4c3C)cc2c1N1CCNCC1 | 3.23% | 4.04% | -0.02%
11 | Cc1cc(-c2cccc(CNC3CCN(C)CC3)c2)ccc1S(=O)(=O)NC1CCC1 | 2.28% | 1.62% | 0.45%
12 | CCOc1cc(Cc2cnc(N)nc2N)cc(OCC)c1O | 1.1% | 1.86% | -1.21%
13 | CSc1ccc2nccc(Nc3ccc(Oc4ccccc4)cc3)c2c1 | 5.73% | 6.24% | 1.56%
14 | Cc1cc(N[C@@H](Cc2ccccc2)C(=O)NCCc2ccccc2)nc(NCC2CCCCC2)n1 | 2.97% | 3.86% | 1.29%
15 | CCn1cc(C=C2Oc3c(ccc(O)c3CN3CCCCC3)C2=O)c2cc(OC)ccc21 | 3.02% | 2.04% | -0.31%
16 | O=C(O)CCSSc1cccc[n+]1[O-] | 29.9% | 48.3% | 3.25%
17 | c1cc(CNCC2CCCO2)cc(-c2csc(-c3nc4ccccc4[nH]3)c2)c1 (centres undefined) | -1.5% | 2.45% | 2.04%

Row | SMILES | inhibition [1] | inhibition [2] | inhibition [3]
18 | O=C(Nc1ccc(Cl)c(Cl)c1)Nc1ccc2nccc(N3CCNCC3)c2c1 | -0.16% | 0.06% | 0.13%
19 | CN(C)Cc1ccc(-c2ccc3c(Nc4ccc(Oc5ccccc5)cc4)ccnc3c2)o1 | 0.83% | 0.83% | 2.26%
20 | COc1ccc2nc3cc(Cl)ccc3c(NCCO)c2c1 | 2.8% | -1.06% | 2.4%
21 | Cc1cc(N(C)C)nc(Nc2ccc(NC(=O)c3ccccc3C)cc2)n1 | 11.4% | 17.1% | 5.05%
22 | CC(C)(CNCc1cccc(Oc2cccc(C(F)(F)F)c2)c1)c1nc(-c2ccnc(N)n2)c(-c2ccc(Cl)c(O)c2)[nH]1 | 6.03% | 6.79% | 7.44%
23 | CCCCCNC(=N)c1ccc(OCCCCCOc2ccc(C(=N)NCCCCC)cc2)cc1 | 19.6% | 25.9% | 5.15%
24 | CC(C)(C)NC(=O)COC(=O)c1c2c(nc3ccccc13)C(=Cc1ccc3c(c1)OCO3)CCC2 | 1.65% | 1.17% | 0.48%
25 | COC(=O)c1ccc2[nH]cc(C3CCN(CCC4CCN(C(=O)/C=C/c5ccc(Cl)c(Cl)c5)CC4)CC3)c2c1 | 6.59% | 4.72% | 5.91%
26 | O=C(Cc1cccc(Cl)c1)Nc1cccc(-c2c[nH]c3nc(Nc4ccccc4)ncc23)c1 | 3.42% | -0.54% | 0.7%
27 | Cc1cccc(Cn2nc(-c3ccccc3)c(N3CCCCC3)cc2=O)c1 | 2.58% | 3.01% | -2.21%
28 | COc1ccccc1Nc1nc(C)cc(NCc2ccc(-n3ccnc3)cc2)n1 | 8.92% | 7.52% | 3.48%
29 | COC(=O)c1ccc2c(c1)nc(Nc1cccc(F)c1)n2CC(O)c1ccccn1 (centres undefined) | 4.12% | 3.8% | 2.91%
30 | CCCNS(=O)(=O)c1ccc(NC(=O)C(C)Oc2ccc([N+](=O)[O-])cc2)cc1 (centres undefined) | 0.31% | 0.29% | -4.88%
31 | O=C(Nc1cccc(-c2ccc(-c3nc4cc(C(F)(F)F)ccc4[nH]3)cc2)c1)c1ccncc1 | 6.22% | 0.73% | 5.09%
32 | N=C(/N=C(/NCCCCCCN/C(=N\C(=N)Nc1ccc(Cl)cc1)N1CCCCC1)N1CCCCC1)Nc1ccc(Cl)cc1 | -2.47% | -2.65% | -0.71%
33 | CC(C)N1CCC(N(Cc2ccc(-c3ccc(C(F)(F)F)cc3)cc2)C(=O)Cn2c(CCc3cccc(F)c3F)cc(=O)c3c2CCC3)CC1 | 3.12% | 4.34% | 5.2%
